# Shown are actives, neighbours in structure and some others; about 28% of the full set was active somewhere.
# CYP2C9 activ = activators of human CYP2C9 | actives 1.4% (n = 96,000) | P11712 | recombinant CYP2C9, luciferin-H conversion, luminescence; hits give high values; factor 1 = untreated enzyme, 0 = blocked | activation factor at 5 µM;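 active = activation factor of 2 or more for CYP2C9 at a 5 µM dose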;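 note: 0 = sulfaphenazole-blocked wells and 1 = vehicle-only wells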
# Target sequence (P11712 whole entry, looked up): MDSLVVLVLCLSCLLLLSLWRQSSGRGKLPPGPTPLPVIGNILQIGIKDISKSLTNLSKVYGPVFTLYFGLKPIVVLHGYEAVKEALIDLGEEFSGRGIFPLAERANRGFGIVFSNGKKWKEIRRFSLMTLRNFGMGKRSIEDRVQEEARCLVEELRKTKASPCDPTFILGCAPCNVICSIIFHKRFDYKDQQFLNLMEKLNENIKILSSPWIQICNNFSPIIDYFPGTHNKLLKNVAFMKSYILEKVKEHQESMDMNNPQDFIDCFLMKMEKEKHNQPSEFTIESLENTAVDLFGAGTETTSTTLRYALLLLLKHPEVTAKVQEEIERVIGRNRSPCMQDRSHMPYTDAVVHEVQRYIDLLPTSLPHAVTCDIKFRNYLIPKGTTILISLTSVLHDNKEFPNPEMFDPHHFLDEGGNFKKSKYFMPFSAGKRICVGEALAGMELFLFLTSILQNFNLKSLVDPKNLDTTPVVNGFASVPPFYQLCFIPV
# CYP2C9 inhib = blocks human cytochrome P450 2C9; AID 777; P11712; actives 20% (n = 96,000); CYP2C9 Supersomes, luciferin-H conversion, luminescence; inhibition, % at 5 µM;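 active = blocking of liver enzyme CYP2C9 beyond about 50% at 5 µM, limit read from the data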
# DAT uptake mod = changed human dopamine transporter uptake under cocaine IC80. Q01959. LLC-PK1 hDAT cells, [14C]-dopamine uptake with cocaine IC80; actives deviate in either direction. B-score at 10 µM. actives 1.3% (n = 110,000);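 active = Z score or B-score, a plate-position-corrected score, falls beyond the plate's 99.7% confidence bounds, in either direction; inactive = both scores lie inside the 99.7% bounds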;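 note: scored against the spread of the other compound wells on the same plate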
# CYP2C19 activ = increases human CYP2C19 enzyme activity. activation factor at 5 µM. P33261. 96,000 tested, under 10 active. recombinant CYP2C19, luciferin-H EGE luminescence; hits give high values; 0 = fully inhibited enzyme, 1 = untreated enzyme;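 active = activation factor of at least 2 at 5 µM in the primary screen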;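 note: 0 = wells with 2.5 mM tranylcypromine and 1 = vehicle-only wells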
# D1 allo mod = allosteric modulators of human D1 dopamine receptor; P21728; HEK293 D1, CRE-luciferase, dopamine EC30 potentiation; actives deviate in either direction; B-score at 10 µM; actives 5.9% (n = 58,000);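 active = luminescence count or its row- and column-corrected plate score outside the 99.7% band of the plate's sample wells, on either side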
# CYP2C19 inhib = inhibitors of human CYP2C19 | AID 778 | CYP2C19 Supersomes, luciferin-H EGE luminescence, 30 min | inhibition, % at 5 µM | actives 21% (n = 96,000);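 active = CYP2C19 inhibition above a set limit at 5 µM in the primary screen, cut at about 50% in these data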;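 note: plate controls were negative control wells for no effect and 2.5 mM tranylcypromine positive control for full effect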
# * marks the source's active call; other numbers are inactive results; nt = no result shown.
SMILES,CYP2C9 activ,CYP2C9 inhib,DAT uptake mod,CYP2C19 activ,D1 allo mod,CYP2C19 inhib
COc1ccc(-n2nnnc2-c2cccc(OC)c2)cc1,0.2,85*,0.04,0,-0.054,99*
O=C(CSc1nnnn1C1CCCCC1)N1CCc2ccccc21,1.1,-11,-0.069,1.1,-0.14,-14
CC(=O)N1CCN=C1SCc1ccc(F)cc1,0.8,22,-0.053,0.6,2,39
COc1ccc(C2=NN(CN3C(=O)C(=O)c4ccccc43)C(c3ccc(C)cc3)C2)cc1 (stereo not given),0.2,76*,1,0.5,nt,51*
c1ccc(COc2ccc(OCCCNC3CCCC3)cc2)cc1,1,1,2.3,0.9,nt,11
CCC(C)(C)c1ccc(OCCN2C(=O)NC(C)(C)C2=O)cc1,0.2,76*,1.2,0.1,nt,89*
O=C(CSc1nc2scc(-c3ccco3)c2c(=O)n1-c1ccccc1)N1CCOCC1,0.8,21,-0.21,0.9,2.2,13
CCN(C(=O)c1cn(C)c(=O)c2cc(OC)c(OC)cc12)c1cc(OC)ccc1OC,1,-2,0.1,1,0.13,-3
CCc1nnc(NC(=O)C2CCCN(S(=O)(=O)c3ccccc3)C2)s1 (stereo not given),0.8,18,1.3,0.4,nt,64*
OC(CN(c1ccccc1)c1ccccc1)Cn1cnc2ccccc21 (stereo not given),0,98*,-0.016,0,0.18,96*
COc1ccc(-n2nnnc2-c2cnc3cc4c(cc3c2C)OCO4)cc1,0.5,46,-1,0.7,nt,31
CCCCCCC(=O)Nc1cc2c(C)cc(=O)oc2cc1C,2.5*,-155,0.4,0.6,nt,41
CCOC(=O)Cn1c(=O)c(-c2ccccc2NC)nc2ccccc21,1.2,-16,-0.32,0.9,nt,10
COc1ccc(N2CCN(CC(=O)Nc3nc4c(s3)CC(C)CC4)CC2)cc1 (stereo not given),0.4,57*,2,0.6,0.6,43
Cc1nc(N2CCN(c3ccccc3)CC2)c2c3c(sc2n1)CCC3,0.1,94*,nt,0.1,-1.2,95*
COc1ccc(S(=O)(=O)n2nc(OC(=O)c3cccs3)cc2N)cc1,0.3,73*,-1.8,0.8,1.1,18
CCOC(=O)c1[nH]c(=O)[nH]c1CSc1ccccn1,1.3,-28,0.35,1.1,-0.12,-9
COc1cc(C(=S)N2CCCC2)cc(OC)c1O,1,5,-0.39,0.4,nt,61*
COC(=O)C1=C(N)OC2=C(C(=O)CC(C)(C)C2)C1c1cccnc1 (stereo not given),0.9,9,-0.036,0.8,nt,18
Cc1cc2c(cc1C)-c1nnnn1C(C)(C)C2,1,4,0.12,0.4,-0.0054,59*
CCS(=O)(=O)N1CCN(Cc2ccncc2)CC1,0.7,27,1.4,0.8,nt,24
CCO[C@H]1OC(C(=O)NCc2nc3ccccc3[nH]2)=C[C@@H](c2ccccc2)[C@@H]1CCCO,nt,nt,-0.46,nt,nt,nt
Cc1noc(NC(=O)c2ccccc2)c1C#N,0.5,50,-0.69,0.7,nt,34
CC(NC(=S)NCCc1ccccc1)C(c1cccs1)N1CCN(C)CC1 (stereo not given),nt,nt,-0.032,nt,nt,nt
CCSC1(SCC)N=C(N)C2(C#N)C(c3ccccc3)NC(C)=C(C)C12C#N (stereo not given),0.9,5,-0.16,0.8,0.63,17
SMILES,CYP2C9 activ,CYP2C9 inhib,DAT uptake mod,CYP2C19 activ,D1 allo mod,CYP2C19 inhib
COC(=O)c1c(C)n(-c2ccc(C)cc2)c2ccc(O)cc12,0.7,25,1.1,0.5,nt,53*
CCC1CCCCN1S(=O)(=O)c1ccc2c(c1)CCN2C(=O)C1CCC1 (stereo not given),0.5,52*,-0.55,0.7,1.2,28
COc1ccccc1C(O)Cc1nc2ccccc2n1C (stereo not given),0.9,8,-0.013,0.1,nt,95*
O=C(Cc1cccs1)Nc1cccc(-c2nc3ccccc3o2)c1,0.3,67*,-0.03,0.7,nt,27
Cc1noc(C)c1C(=O)Nc1ccc(F)cc1F,1.1,-6,0.31,1,nt,3
CC(C)Sc1nc(N2CCOCC2)c2c3c(sc2n1)COC(C)(C)C3,0.4,58*,0.074,0.6,nt,36
COc1cccc(C2C(C(=O)c3cccs3)=C(O)C(=O)N2c2cc(C)on2)c1 (stereo not given),0.4,58*,2.4,0.8,nt,18
COc1ccccc1Cn1c(-c2ccccc2OC)nc2ccccc21,1.1,-6,-0.61,1.3,nt,-29
C#CCSc1nnc(-c2c[nH]c3ccccc23)n1C,1,-4,-0.045,0.8,-1.1,15
OC(COCc1ccccc1)Cn1cnc2ccccc21 (stereo not given),1.1,-7,0.48,0.8,nt,18
O=S(=O)(Nc1cccnc1Cl)c1ccc2c(c1)OCCO2,0.8,20,-0.21,0.8,nt,22
Cc1ccc(NN2C(=O)C=C(c3ccc(Cl)cc3)C2=O)cc1,0.4,56*,-0.6,1,nt,-5
COc1cccc(C2CC(c3ccc(C)cc3)Nc3nc(N)nn32)c1 (stereo not given),1,-3,-0.39,0.9,0.64,9
C=CCOc1cccc(C2/C(=C(/O)c3ccc(F)cc3)C(=O)C(=O)N2CCN2CCOCC2)c1 (stereo not given),1,2,0.087,0.9,-0.18,9
CCOC(=O)CSc1nc(N)c(C#N)c(-c2ccc(OCC)cc2)c1C#N,0.5,46,1.2,0.7,0.73,28
Cc1onc(-c2c(F)cccc2Cl)c1C(=O)NC1=NCCS1,0.3,67*,-1.1,0.5,0.32,54*
CCC1(C)Cc2c(sc3nnn(CC(=O)Nc4cccc5ccccc45)c(=O)c23)CO1 (stereo not given),0.4,60*,0.65,0.9,nt,12
CCC1Oc2ccc(C)cc2N(CC(=O)NCCCN2CCCCC2CC)C1=O (stereo not given),1.1,-8,-0.92,1.1,1.2,-9
CCCC(=O)C1=C(O)C(C(=O)OC)C(C)(C)CC1=Nc1ccccc1 (stereo not given),0.2,82*,0.8,0.1,1.8,87*
CCC(=O)Nc1ccc(NC(=O)C23CC4CC(CC(C4)C2)C3)cn1,0.9,6,0.17,1,-0.66,3
CCN1CC2=C(OC(N)=C(C#N)C2c2ccccc2)/C(=C\c2ccccc2)C1 (stereo not given),0.3,66*,0.54,0.1,nt,91*
CCOC(=O)c1[nH]c2ccc(OC)cc2c1NC(=O)CCN1CCCC(C)C1 (stereo not given),1,-2,0.055,1.1,nt,-8
Cc1cccn2cc(CCNS(=O)(=O)c3ccc4c(c3)OCCO4)nc12,1.3,-27,-1.2,0.6,0.014,42
COC(=O)c1ccc(NC(=O)CSc2nnc(COc3ccccc3)n2C)cc1,0.8,17,-0.54,0.8,0.11,15
COc1ccc(CN2CCN(S(=O)(=O)c3ccc(F)cc3)CC2)c(OC)c1OC,0.6,40,-0.74,0.1,nt,87*
COc1ccccc1-n1c(=O)oc2ccc(Cl)cc2c1=O,0.8,20,-0.75,0.7,-2.3*,27
CCOC(=O)C1CCCN(CC(=O)Nc2c(C(=O)OC)[nH]c3ccc(Cl)cc23)C1 (stereo not given),0.1,91*,2.9*,0.1,1.5,91*
O=S(=O)(NC1CCCCC1)c1ccc(Cl)s1,0.2,85*,0.11,0.1,0.87,90*
O=C(NCCCNC(=O)c1cccs1)c1cccs1,0.6,42,-0.42,0.7,-0.2,27

# Assay outcomes as filed in PubChem BioAssay.
